# “And” between values parts separate entries of the source, which are not always exact repeats. Identical values can stand only once. Inconclusive results are not listed. A call without a number means that no potency is given here. A structure can be active in one record and inactive in another. The source made the active and inactive calls. Unless noted, calls follow the shape of the dose curve; as a rule, active = well fitted curve in the direction sought with a large enough effect in the repeat runs; inconclusive = weak or mixed curves; inactive = no such curve, though single readings can be large; an effect the other way counts as inactive or inconclusive.
# Columns and labels:
# [1] = test system: thyroid hormone receptor (rat, GH3 cells); assay: qHTS assay to identify small molecule agonists of the thyroid receptor (TR) signaling pathway (AID 743066; calls by dose curve)
# [2] = target: Estrogen receptor (Homo sapiens) (UniProt P03372); assay: qHTS assay to identify small molecule antagonists of the estrogen receptor alpha (ER-alpha) signaling pathway (AID 743069; active = well fitted curve in the direction sought with a large enough effect in the signal ratio in the repeat runs, not every such curve was filed as active; the % refers to the signal ratio)
# Sequence of Estrogen receptor (Homo sapiens) (P03372 whole entry, looked up): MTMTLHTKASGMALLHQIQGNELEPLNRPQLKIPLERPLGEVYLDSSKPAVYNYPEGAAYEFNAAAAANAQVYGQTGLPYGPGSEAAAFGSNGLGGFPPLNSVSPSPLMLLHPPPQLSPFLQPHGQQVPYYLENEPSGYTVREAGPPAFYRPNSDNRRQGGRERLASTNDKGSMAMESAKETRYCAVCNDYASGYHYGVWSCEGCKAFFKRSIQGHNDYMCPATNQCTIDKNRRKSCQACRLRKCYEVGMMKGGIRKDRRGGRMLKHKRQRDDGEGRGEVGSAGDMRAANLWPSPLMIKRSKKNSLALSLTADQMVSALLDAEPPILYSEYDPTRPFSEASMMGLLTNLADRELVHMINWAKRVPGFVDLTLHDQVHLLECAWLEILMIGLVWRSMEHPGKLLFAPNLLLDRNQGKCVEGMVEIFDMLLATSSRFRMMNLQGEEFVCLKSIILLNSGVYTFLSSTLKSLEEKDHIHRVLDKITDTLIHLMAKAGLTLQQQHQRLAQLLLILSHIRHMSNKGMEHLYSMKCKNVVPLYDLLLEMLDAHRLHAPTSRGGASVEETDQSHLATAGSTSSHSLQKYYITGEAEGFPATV
# Method in brief: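 Fluorescence intensity from a beta-lactamase FRET substrate served as the read-out. Cells: HEK293 with stably integrated ER-alpha-UAS-bla reporter. Agonist 17beta-estradiol was co-added with compounds; incubation 18 hr at 37C, substrate 2 hr at room temperature.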
# [3] = qHTS assay to identify small molecule antagonists of the estrogen receptor alpha (ER-alpha) signaling pathway - cell viability counter screen (AID 743074; calls by dose curve; also: nearly all actives have a fitted effect of over 45% in size)
# [4] = target: Estrogen receptor (Homo sapiens) (UniProt P03372); assay: qHTS assay to identify small molecule agonists of the estrogen receptor alpha (ER-alpha) signaling pathway (AID 743075; calls by dose curve)
# [5] = target: Estrogen receptor (Homo sapiens) (UniProt P03372); assay: qHTS assay to identify small molecule agonists of the estrogen receptor alpha (ER-alpha) signaling pathway using the BG1 cell line (AID 743079); also: nearly all actives have a fitted effect of over 20% in size
# [6] = qHTS assay to identify small molecule antagonists of the estrogen receptor alpha (ER-alpha) signaling pathway using the BG1 cell line (AID 743080; calls by dose curve;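 also: BG1 cells stimulated with 17beta-estradiol alongside compound; series mostly up to about 70 µM; nearly all actives have a fitted effect of over 25% in size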)
# Method in brief: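 After 5 days in phenol-red-free 10% charcoal-stripped FBS medium, BG1-Luc-4E2 cells were seeded, left 24 h at 37 C, co-treated with compounds and 17beta-estradiol for 21.5 h, then assayed for viability and luciferase.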
# [7] = qHTS assay to identify small molecule antagonists of the estrogen receptor alpha (ER-alpha) signaling pathway using the BG1 cell line - cell viability counter screen (AID 743081);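 also: compound given together with 17beta-estradiol as the ER stimulus; series mostly up to about 70 µM; nearly all actives have a fitted effect of over 45% in size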
# [8] = target: Aromatase (Homo sapiens) (UniProt P11511); assay: qHTS assay to identify aromatase inhibitors (AID 743083); also: nearly all actives have a fitted effect of over 55% in size; also: potency is read from the fitted curve at half-maximal effect
# Sequence of Aromatase (Homo sapiens) (P11511 whole entry, looked up): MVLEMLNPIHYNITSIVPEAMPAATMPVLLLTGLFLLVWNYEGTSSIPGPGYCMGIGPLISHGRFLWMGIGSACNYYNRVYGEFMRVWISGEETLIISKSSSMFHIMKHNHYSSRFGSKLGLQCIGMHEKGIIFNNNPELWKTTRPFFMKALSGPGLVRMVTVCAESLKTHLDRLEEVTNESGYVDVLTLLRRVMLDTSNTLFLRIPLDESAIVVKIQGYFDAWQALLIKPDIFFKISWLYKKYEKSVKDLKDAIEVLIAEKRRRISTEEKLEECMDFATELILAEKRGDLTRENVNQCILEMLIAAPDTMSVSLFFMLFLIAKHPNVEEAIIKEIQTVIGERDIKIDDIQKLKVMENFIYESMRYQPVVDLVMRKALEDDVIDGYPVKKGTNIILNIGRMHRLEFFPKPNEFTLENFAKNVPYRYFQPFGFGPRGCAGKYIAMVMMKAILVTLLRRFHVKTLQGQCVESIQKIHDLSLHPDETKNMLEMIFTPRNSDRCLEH
# [9] = qHTS assay to identify aromatase inhibitors - cell viability counter screen (AID 743084);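 also: cells stimulated with testosterone during compound exposure; nearly all actives have a fitted effect of over 55% in size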; also: potency is read from the fitted curve at half-maximal effect
# [10] = target: Aryl hydrocarbon receptor (Homo sapiens) (UniProt P35869); assay: qHTS assay to identify small molecule that activate the aryl hydrocarbon receptor (AhR) signaling pathway (AID 743085); also: nearly all actives have a fitted effect of over 15% in size; also: potency is read from the fitted curve at half-maximal effect;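 as to activation: HG2L7.5c1 human HepG2 liver cells with stably integrated DRE-driven firefly reporter; series mostly up to about 70 µM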
# Sequence of Aryl hydrocarbon receptor (Homo sapiens) (P35869 whole entry, looked up): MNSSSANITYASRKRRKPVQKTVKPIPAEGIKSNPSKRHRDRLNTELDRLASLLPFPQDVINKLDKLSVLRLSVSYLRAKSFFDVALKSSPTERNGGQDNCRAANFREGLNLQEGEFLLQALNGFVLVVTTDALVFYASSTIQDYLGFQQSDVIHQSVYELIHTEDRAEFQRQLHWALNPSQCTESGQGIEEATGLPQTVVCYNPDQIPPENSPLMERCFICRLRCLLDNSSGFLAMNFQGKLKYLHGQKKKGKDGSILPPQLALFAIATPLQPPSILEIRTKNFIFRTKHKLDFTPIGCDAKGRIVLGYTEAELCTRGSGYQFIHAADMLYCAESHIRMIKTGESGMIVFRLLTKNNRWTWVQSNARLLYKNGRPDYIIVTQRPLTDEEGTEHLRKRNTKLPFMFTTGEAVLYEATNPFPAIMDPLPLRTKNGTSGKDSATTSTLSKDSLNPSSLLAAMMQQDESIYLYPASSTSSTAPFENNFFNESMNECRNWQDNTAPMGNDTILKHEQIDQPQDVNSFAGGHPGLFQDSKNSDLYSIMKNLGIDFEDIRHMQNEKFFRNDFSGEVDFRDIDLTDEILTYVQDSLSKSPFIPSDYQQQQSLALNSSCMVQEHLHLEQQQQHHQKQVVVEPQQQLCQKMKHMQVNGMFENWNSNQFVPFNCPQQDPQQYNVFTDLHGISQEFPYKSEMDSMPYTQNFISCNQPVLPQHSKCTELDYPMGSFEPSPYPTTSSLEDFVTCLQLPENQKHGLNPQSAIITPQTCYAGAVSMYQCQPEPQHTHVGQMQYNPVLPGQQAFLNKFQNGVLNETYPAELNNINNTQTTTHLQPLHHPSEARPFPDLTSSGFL
# Method in brief: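 Steps: seed HepG2-AhR-luc cells; allow 5 h at 37C; pin-transfer test compound or vehicle; incubate 24 h at 37C; add viability dye (30 min, 37C) and read fluorescence; add luciferase substrate (30 min, RT) and read luminescence.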
# [11] = qHTS assay to identify small molecule that activate the aryl hydrocarbon receptor (AhR) signaling pathway - cell viability counter screen (AID 743086);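 also: HepG2 liver cells carrying the AhR DRE luciferase reporter; series mostly up to about 70 µM; nearly all actives have a fitted effect of over 45% in size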
# Method in brief: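 Cytotoxicity counter screen: CellTiter-Fluor signal (30 min, 37 C) in 4000 HepG2 cells/well carrying the DRE-luciferase reporter, following 24 h compound exposure at 37 C.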
# [12] = target: Peroxisome proliferator-activated receptor gamma (Homo sapiens) (UniProt P37231); assay: qHTS assay to identify small molecule agonists of the peroxisome proliferator-activated receptor gamma (PPARg) signaling pathway (AID 743094; active = well fitted activation curve with a large enough effect in the signal ratio in the repeat runs, not every such curve was filed as active; the % refers to the signal ratio)
# Sequence of Peroxisome proliferator-activated receptor gamma (Homo sapiens) (P37231 whole entry, looked up): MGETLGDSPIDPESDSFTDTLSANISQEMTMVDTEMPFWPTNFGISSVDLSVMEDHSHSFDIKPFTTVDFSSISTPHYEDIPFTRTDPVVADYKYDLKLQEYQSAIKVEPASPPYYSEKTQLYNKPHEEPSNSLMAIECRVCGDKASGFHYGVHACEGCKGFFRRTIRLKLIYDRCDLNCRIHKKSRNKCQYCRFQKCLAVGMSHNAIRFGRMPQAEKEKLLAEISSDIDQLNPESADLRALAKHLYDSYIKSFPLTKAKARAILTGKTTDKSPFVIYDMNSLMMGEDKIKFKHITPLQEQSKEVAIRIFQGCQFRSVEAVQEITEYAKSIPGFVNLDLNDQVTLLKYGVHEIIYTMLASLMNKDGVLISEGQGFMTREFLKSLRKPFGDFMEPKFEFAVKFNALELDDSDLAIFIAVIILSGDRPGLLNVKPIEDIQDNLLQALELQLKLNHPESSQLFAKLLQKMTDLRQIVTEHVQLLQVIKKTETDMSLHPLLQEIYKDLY
# Method in brief: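 Agonist activity was taken from a beta-lactamase reporter (FRET substrate, 1 h at room temperature) in HEK293H cells carrying a PPARg UAS-bla construct. Compounds in DMSO were incubated 17 h at 37C after a 5 h cell pre-incubation.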
# [13] = target: Peroxisome proliferator-activated receptor gamma (Homo sapiens) (UniProt P37231); assay: qHTS assay to identify small molecule antagonists of the peroxisome proliferator-activated receptor gamma (PPARg) signaling pathway (AID 743191; calls by dose curve; also: nearly all actives have a fitted effect of over 30% in size; also: potency is read from the fitted curve at half-maximal effect)
# Method in brief: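 Beta-lactamase reporter under UAS control in HEK293H PPARg-bla cells; compound treatment 17 h at 37C. Read-out: fluorescence intensity after 1 h room-temperature incubation with LiveBLAzer B/G FRET substrate.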
# [14] = qHTS assay to identify small molecule antagonists of the peroxisome proliferator-activated receptor gamma (PPARg) signaling pathway - cell viability counter screen (AID 743194); also: nearly all actives have a fitted effect of over 55% in size
# Method in brief: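 Viability was measured as CellTiter-Glo luminescence in GeneBLAzer PPARg UAS-bla HEK293H cells. These cells had been exposed 17 h at 37 C to compounds together with rosiglitazone at 50 nM final, with the beta-lactamase readout taken in the same wells.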
# [15] = qHTS assay for small molecule agonists of the antioxidant response element (ARE) signaling pathway (AID 743202; active = well fitted activation curve with a large enough effect in the signal ratio in the repeat runs, not every such curve was filed as active; the % refers to the signal ratio)
# Method in brief: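 Beta-lactamase reporter activity, read as fluorescence intensity, reflects ARE/Nrf2 pathway induction in HepG2 cells after 16 h compound exposure at 37 C; substrate loading was 2 h at room temperature.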
# [16] = qHTS assay for small molecule agonists of the antioxidant response element (ARE) signaling pathway - cell viability counter screen (AID 743203; calls by dose curve; also: nearly all actives have a fitted effect of over 55% in size; also: potency is read from the fitted curve at half-maximal effect)
# Method in brief: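 Viability counter screen: CellTiter-Glo luminescence, read after 30 min at room temperature, in ARE-bla HepG2 wells. Compound exposure lasted 16 h at 37C/5% CO2, following a 5 h pre-incubation of the cells after plating.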
# [17] = qHTS assay for small molecule activators of the heat shock response signaling pathway - cell viability counter screen (AID 743209); also: nearly all actives have a fitted effect of over 50% in size; also: potency is read from the fitted curve at half-maximal effect
# Method in brief: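 Cytotoxicity counter screen run in the same wells as the heat-shock bla reporter assay: HeLa HSE-bla cells, 5 h compound exposure at 37 C, viability read by CellTiter-Glo luminescence.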
# [18] = qHTS assay for small molecule activators of the heat shock response signaling pathway (AID 743210; active = well fitted activation curve with a large enough effect in the signal ratio in the repeat runs, with a control signal flat, not every such curve was filed as active; the % refers to the signal ratio;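 also: HeLa cells with beta-lactamase reporter driven by heat shock elements; series mostly up to about 63 µM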)
# Method in brief: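 Fluorescence from a cleaved B/G FRET substrate (2.5 h, room temp) reports HSE-driven beta-lactamase in HeLa cells treated 5 h at 37 C with DMSO-dissolved compounds.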
# [19] = qHTS assay to identify small molecule antagonists of the thyroid receptor (TR) signaling pathway - cell viability counter screen (AID 743064); also: nearly all actives have a fitted effect of over 50% in size; also: potency is read from the fitted curve at half-maximal effect
# Method in brief: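 Plate GH3.TRE-Luc cells; incubate 4 h at 37 °C; add compound, then T3 to 1 nM final; incubate 23.5 h; add CellTiter-Fluor; incubate 30 min at 37 °C, 5% CO2; read fluorescence.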
Structure (SMILES),Potency [1],Potency [2],outcome [3],outcome [4],Potency [5],outcome [6],outcome [7],Potency [8],Potency [9],Potency [10],outcome [11],outcome [12],Potency [13],outcome [14],Potency [15],Potency [16],Potency [17],Potency [18],Potency [19]
C=C(C)C(=O)OCC(CC)CCCC (stereo unspecified),inactive,inactive,inactive,inactive,inactive,inactive,inactive,inactive,inactive,inactive,inactive,inactive,inactive,inactive,inactive,inactive,inactive,inactive,–
C=CC(=O)OCC(CC)CCCC (stereo unspecified),inactive,–,inactive,–,–,–,inactive,inactive,inactive,inactive,inactive,–,–,inactive,inactive,inactive,inactive,inactive,inactive
COc1cc(-c2ccc(N)c(OC)c2)ccc1N,inactive,–,inactive,–,–,–,inactive,inactive,inactive,–,inactive,inactive,inactive and 33.1 µM (active),inactive,–,inactive,inactive,inactive,inactive and 52 µM (active)
CC(=O)C1CCOC1=O (stereo unspecified),inactive,–,inactive,–,–,–,inactive,inactive,inactive,inactive,inactive,inactive,inactive,inactive,inactive,inactive,inactive,inactive,inactive
Nc1ccc([As](=O)(O)O)cc1,inactive,inactive,inactive,inactive,inactive,inactive,inactive,inactive,inactive,–,inactive,inactive,inactive,inactive,inactive,inactive,inactive,inactive,inactive
N#Cc1cccc(C#N)c1,inactive,–,inactive,–,–,–,inactive,inactive,inactive,inactive,inactive,inactive,inactive,inactive,inactive,inactive,inactive,inactive,inactive
CC(C)(C)C(=O)CCl,–,inactive,inactive,inactive,inactive,inactive,inactive,inactive,inactive,–,inactive,inactive,inactive,inactive,inactive,inactive,inactive,inactive,inactive
Cc1cccc(C)c1N,inactive,inactive,inactive,inactive,inactive,inactive,inactive,inactive,inactive,inactive,inactive,inactive,inactive,inactive,inactive,inactive,inactive,inactive,–
CC(=O)/C=C/c1ccccc1,–,–,inactive,–,–,–,inactive,inactive,inactive,inactive,inactive,inactive,inactive,inactive,inactive,inactive,inactive,inactive,inactive
O=C(O)C1C(C(=O)O)C2(Cl)C(Cl)=C(Cl)C1(Cl)C2(Cl)Cl (stereo unspecified),inactive,inactive,inactive,inactive,inactive,inactive,inactive,inactive,inactive,inactive,inactive,–,–,inactive,inactive,inactive,inactive,inactive,inactive
CN(C)CCC#N,inactive,inactive,inactive,inactive,inactive,inactive,inactive,inactive,inactive,–,inactive,inactive,inactive,inactive,inactive,inactive,inactive,inactive,inactive
CN(C)C(=O)C(c1ccccc1)c1ccccc1,inactive,–,inactive,–,–,–,inactive,inactive,inactive,inactive,inactive,inactive,inactive,inactive,inactive,inactive,inactive,inactive,inactive
O=S(=O)(O)OOS(=O)(=O)O,inactive,–,inactive,–,–,–,inactive,inactive,inactive,inactive,inactive,inactive,inactive,inactive,inactive,inactive,inactive,inactive,inactive
CCOP(=S)(OCC)Oc1cc(C)nc(C(C)C)n1,inactive,–,inactive,–,–,–,inactive,inactive and 17.2 µM (active),inactive and 27.3 µM (active),inactive and 6.86 µM (active),inactive,inactive,inactive,inactive,inactive,inactive and 54.5 µM (active),inactive and 43.6 µM (active),inactive,inactive and 17.2 µM (active)
